Data taken from PubChem BioAssay AID504329 (Southern Research Specialized Biocontainment Screening …, 2011).
About 1,000 (0.29%) of roughly 340,000 compounds were called active. Not all results are given here. Entries with a potency or affinity are not part of this list. Values without a mark were called inactive. Rule as the data show it: inconclusive = inhibition above about 27% without an active follow-up result; inactive = below that.

Assay: H1N1 influenza NS1A inhibitors, functional cell based assay (AID 504329)
Conditions: percent inhibition, at 12.5 µM, stronger effect = higher value

Structure (SMILES)	inhibition
Cc1ccc(CNC(=O)CN2C(=O)CSc3ccc(S(=O)(=O)N4CCCCC4)cc32)cc1	2.97%
COC(=O)c1ccc(CNC(=O)c2coc3ccccc3c2=O)cc1	-15.6%
O=C(COc1ccc(Cl)cc1)NC1CCSC1=O (stereo not given)	-5.86%
O=C1CC(NNc2nc3ccccc3s2)C(=O)N1c1ccccc1 (stereo not given)	2.74%
O=C(COC(=O)C1CCC1)c1c[nH]c2ccccc12	-3.9%
CCn1c(=O)[nH]c2cc(C(=O)N3CCN(c4ccccc4)CC3)ccc2c1=O	5.52%
COc1cc2c(cc1OC)CN(c1nc(CN3CCOCC3)nc3sc4c(c13)CCCC4)CC2	4.39%
O=C(NCC(c1ccco1)N1CCCCC1)c1ccc(S(=O)(=O)Nc2ccccc2)cc1 (stereo not given)	-1.8%
COc1ccc(-n2ccnc(SCC(=O)NC3CCCCC3)c2=O)cc1	-5.37%
CCc1cccc2sc(NC(=O)C3CC3)nc12	-5.24%
Nc1c(C=C2C=CC(=O)C=C2)c(=O)nc2snc(SCc3ccccc3)n12	11.3%
C=CCOc1ccc(C(=O)c2ccccc2)c(OCC(=O)NC2(C#N)CCCC2)c1	5.71%
COc1cccc2nc3cc(C)c(C)cc3nc12	1.36%
COc1ccc2nc3cccc(OC)c3nc2c1	-1.33%
OC(CN1CCN(c2ccc(C(F)(F)F)cn2)CC1)c1ccccc1 (stereo not given)	-15%
CC(C)(C)N(Cc1ccccc1)C(=O)COC(=O)c1ccc(S(=O)(=O)N2CCOCC2)cc1	-2.6%
COc1ccc(C(=O)N/N=C(\c2ccccc2)c2ccccn2)cc1	6.37%
COc1ccc(Nc2cc(C)c3ccccc3n2)cc1	-1.04%
COc1cc(C2C3=C(CCCC3=O)Nc3[nH]n(-c4ccccc4)c(=O)c32)ccc1OC(C)=O (stereo not given)	2.7%
COc1ccc(N2CCN(CCC(N)=O)CC2)cc1	-4.44%
Cn1c(C(=O)NCCCN2CCCCC2)cc2sccc21	8.28%
CC1CCN(CCCNC(=O)c2cc3sccc3n2C)CC1	4.97%
NCCCN1CCN(c2ccccc2)CC1	11.2%
CC1(C)NC(=O)N(CC(=O)OCC(=O)c2ccc(F)cc2)C1=O	-8.13%

Structure (SMILES)	inhibition
CCOc1ccccc1N1CC(C(=O)Nc2cc(S(C)(=O)=O)ccc2Cl)CC1=O (stereo not given)	-5.65%
O=C(O)c1ccc(NCc2nc3ccccc3n2Cc2ccccc2)cc1	11.2%
NNC(=O)c1sccc1OCc1ccc(Cl)cc1	0.97%
Cc1noc(C)c1S(=O)(=O)Nc1ccccc1N1CCOCC1	0.87%
O=C(CCNC(=O)c1ccc([N+](=O)[O-])cc1)Nc1nc2ccccc2[nH]1	-0.35%
O=S(=O)(Nc1ccc(N=Nc2ccc(O)c3ccccc23)cc1)c1ccccc1	5.24%
O=[N+]([O-])c1ccc(N=Nc2ccc(O)cc2O)cc1	-9.68%
COc1ccc(-c2ccc(/C=C3\C(=O)N(c4ccccc4)N=C3c3ccccc3)o2)c([N+](=O)[O-])c1	10.3%
O=C1ON=C(c2ccccc2)/C1=C/c1ccc(-c2ccccc2[N+](=O)[O-])o1	-1.51%
CC(C)Cc1nnc(NC(=O)CCC(=O)NCc2ccccc2Cl)s1	-2.08%
CC(=O)Nc1ccc2nc(NC(=O)COc3ccccc3Cl)sc2c1	-0.9%
CN1CCN(c2ccc(NC(=O)Oc3ccccc3)cc2)CC1	17.8%
CC(C)Oc1cccc(C(=O)Nc2ccc(N3CCN(C)CC3)cc2)c1	-2.02%
COc1ccc(C(=O)Nc2ccc(N3CCN(C)CC3)cc2)cc1	1.09%
C=CC(=O)Nc1cccc(Oc2ccnc3[nH]ccc23)c1	19.9%
Cc1ccc(S(=O)(=O)N2CCN(C(=O)COC(=O)/C=C/c3ccccc3[N+](=O)[O-])CC2)c(C)c1	0.45%
CC(NCC(=O)Nc1ccccc1C(=O)NC1CC1)c1cccs1 (stereo not given)	-16.2%
CCOC(=O)c1c(NC(=O)c2ccccc2)sc2c1CCc1ccccc1-2	-10.9%
COc1ccc2noc3c2c1C(=O)c1ccccc1-3	7.47%
COc1ccc(OC)c2c1C(=O)C(Cl)=C(Cl)C2=O	24.7%
COCCN1C(=O)N[C@@H](c2ccccc2)[C@H](C(=O)OC)[C@H]1C	-12.7%
CC1(C)Oc2ccc3ccc(=O)oc3c2/C(=C/NNC(N)=O)C1=O	-7.94%
CC1(C)Oc2ccc3ccc(=O)oc3c2C(/C=N/O)=C1Cl	-10.3%
Cc1ccc(NC(=O)NNC(=O)CN2C(=O)COc3ccccc32)cc1	-2.65%

Structure (SMILES)	inhibition
Cc1cccc(OC(=O)c2cccnc2)c1C	-8.58%
CC(C)c1nnc(NC(=O)C2CCCN(C(=O)Nc3ccc(F)cc3)C2)s1 (stereo not given)	-2.41%
CCOC(=O)C1CCN(C(=O)C2CCC(=O)N(Cc3cccc(C(F)(F)F)c3)C2)CC1 (stereo not given)	11.5%
Cc1cc2ccccc2n1CCNC(=O)C(C)C	4.98%
CC(=O)NCCn1c(C)cc2ccccc21	-2.59%
O=C(OCc1ccccc1F)c1cc([N+](=O)[O-])ccc1N1CCOCC1	12.7%
CC(=O)NC(c1ccc(C)cc1)c1cc([N+](=O)[O-])c2cccnc2c1O (stereo not given)	22%
CCC(=O)NC(c1ccc(C)cc1)c1cc([N+](=O)[O-])c2cccnc2c1O (stereo not given)	27.3%
CCCC(=O)NC(c1ccco1)c1cc([N+](=O)[O-])c2cccnc2c1O (stereo not given)	4.57%
CCCC(=O)NC(c1cccs1)c1cc(Cl)c2cccnc2c1O (stereo not given)	-9.38%
CC(C)C(=O)NC(c1ccccc1)c1cc([N+](=O)[O-])c2cccnc2c1O (stereo not given)	3.43%
CC(C)C(=O)NC(c1cccs1)c1cc([N+](=O)[O-])c2cccnc2c1O (stereo not given)	7.53%
Cc1ccc(NC(=O)c2cc(-c3ccccc3)n[nH]2)cc1	-9.32%
COc1ccc(NC(=O)CSc2nnc(C(C)C)n2N)cc1	2.67%
O=C(Cn1c2c(c(=O)n3ncnc13)CCC2)N/N=C/c1ccc(Cl)cc1	-0.52%
CCn1ncc(Br)c1C(=O)Nc1nccs1	8%
COC(=O)/C=C/c1ccc(OC(=O)c2ccncc2)cc1	-0.93%
CC(=O)C1=C(c2ccccc2)OC(N)=C(C#N)C1c1ccccc1C (stereo not given)	7.47%
Cn1c(CC(=O)Nc2ccccc2F)nnc1SCC(=O)NC1CCCC1	4.61%
O=[N+]([O-])c1ccc2c(c1)C(=Nc1ccccc1)c1ccccc1-2	19.1%
Cc1cccc(N=C2NC(=O)c3cc([N+](=O)[O-])ccc32)c1	-0.91%
COc1ccc(CCNCc2ccccc2)cc1	-9.83%
COc1ccc(CCNCc2ccccc2F)cc1	-20.5%
COc1ccc(C(=O)NCCC2=CCCCC2)cc1	-1.2%

Structure (SMILES)	inhibition
COc1ccc(CC(=O)NCCC2=CCCCC2)cc1	10.7%
CCN1C[C@@H]2[C@@H]3C(=O)N(Cc4ccccc4)C(=O)[C@@H]3[C@](CC)(C(=O)OC)N2C1=NC1CCCCC1	-28.6%
Cc1ccc(NC(=O)C2CCN(S(=O)(=O)c3ccc4c(c3)C(C)(C)C(=O)N4C)CC2)c(C)c1	8.27%
CCCn1c(N)c(N(CCOC)C(=O)COC(=O)CSc2cc(C)c3ccccc3n2)c(=O)[nH]c1=O	-17.1%
Cc1cc(/C=C2\SC(=S)N(C)C2=O)c(C)n1-c1cccc(O)c1	-1.47%
Cc1cc(/C=C2\SC(=S)N(C)C2=O)c(C)n1-c1ccccc1O	6.77%
COc1ccc(O)c(/C=C2/SC(=S)N(Cc3ccccc3)C2=O)c1	8.37%
CN1C(=O)/C(=C\c2ccccc2OCc2ccccc2)SC1=S	10.4%
CC(=O)c1c(C)[nH]c(C(=O)NC2=NCCS2)c1C	7.87%
O=C(CN1C(=O)NC2(CCCCC2)C1=O)Nc1cc(C(F)(F)F)ccc1N1CCOCC1	-9.76%
COc1ccccc1Oc1c(C)oc2c(CN(C)C)c(O)ccc2c1=O	12.9%
COc1ccc(N/N=C(\C#N)C(=N)N2CCOCC2)cc1	0.407%
CCCCSCc1[nH]c(=O)[nH]c1C(=O)CCCCC(=O)OCC	1.07%
Cc1[nH]c(=O)[nH]c(=O)c1CSCC(=O)OCC(=O)Nc1ccccn1	-14.1%
CCOC(=O)CCCCC(=O)c1[nH]c(=O)[nH]c1CSCCO	12.6%
O=C(CCCC(=O)OCC(=O)NC1CCCC1)Nc1ccccn1	-6.66%
O=C(CP(=O)(O)CC(=O)c1ccccc1)c1ccccc1	5.59%
O=C1c2cccnc2C(=O)N1CNc1ccc(Cl)cc1	3.28%
COc1cccc(C(=O)NCCS(=O)(=O)NCc2cccnc2)c1	-2.08%
CC(C)CCNC(=O)C(CC(C)C)N(Cc1ccc2c(c1)OCO2)C(=O)c1snc(C(N)=O)c1N (stereo not given)	6.77%
C=CCC1(C#N)C(SC)=NC2=C(C(=O)CC(C)(C)C2)C1c1ccc(Br)cc1 (stereo not given)	-5.14%
O=C(CN1C(=O)COc2ccccc21)Nc1ccccc1F	2.27%
O=C(CN1C(=O)COc2ccccc21)Nc1ccc2c(c1)OCCO2	0.43%
